# Test results taken from PubChem BioAssay (NCATS).
# Values without a mark were called inactive. Records with an inconclusive call do not appear. Active and inactive are the calls of the source. Calls come from the whole dose curve; as a rule, active = well fitted curve in the direction sought with a large enough effect; inconclusive = small, poorly fitted or top-dose-only effect, or another doubt; inactive = no such curve, though single readings can be large; an effect the other way counts as inactive or inconclusive.
# Target: Arylsulfatase A (Homo sapiens) (UniProt P15289)
# Assay: qHTS screen for enhancers of Arylsulfatase A (ASA1): LOPAC Validation Assay (AID 720538); note: potency is the fitted concentration of half-maximal effect; for activity change, positive = activation: 0% is about no effect
# Conditions: ASA enzyme activity, LOPAC qHTS enhancer assay; series mostly up to 57.5 µM; activity change, positive = activation: at the top concentration
# Procedure, shortened: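 SV40-transformed fibroblasts from an MLD patient (ASA-I179S) were treated with compound for 48 h at 37 C. They were then lysed with 0.5 mM pNCS substrate (final) for 14 h at room temperature and stopped with NaOH; signal read by fluorescence (Ex 525/Em 598 nm), with increase denoting enhanced activity.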
# Arylsulfatase A (Homo sapiens), sequence (P15289 whole entry, looked up): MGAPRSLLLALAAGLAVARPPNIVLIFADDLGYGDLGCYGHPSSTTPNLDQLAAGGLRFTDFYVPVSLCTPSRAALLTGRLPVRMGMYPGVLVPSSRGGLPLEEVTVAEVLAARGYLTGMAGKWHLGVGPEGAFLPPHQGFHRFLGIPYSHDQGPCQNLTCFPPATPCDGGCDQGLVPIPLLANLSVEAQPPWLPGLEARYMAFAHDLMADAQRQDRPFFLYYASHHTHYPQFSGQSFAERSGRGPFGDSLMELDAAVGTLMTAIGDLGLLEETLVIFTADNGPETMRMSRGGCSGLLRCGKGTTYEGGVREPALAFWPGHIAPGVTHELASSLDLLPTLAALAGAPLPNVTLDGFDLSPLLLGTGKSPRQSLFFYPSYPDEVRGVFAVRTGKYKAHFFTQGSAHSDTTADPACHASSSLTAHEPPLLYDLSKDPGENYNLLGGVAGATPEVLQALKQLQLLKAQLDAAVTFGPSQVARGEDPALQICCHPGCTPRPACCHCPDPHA
Compound,outcome,"activity change, positive = activation [%]",Potency
Cc1cn([C@H]2C[C@H](N=[N+]=[N-])[C@@H](CO)O2)c(=O)[nH]c1=O,inactive,–,–
CC(C(=O)O)c1cccc(C(=O)c2ccccc2)c1 (configuration not stated),–,19.6,–
OCCN(CCO)c1nc(N2CCCCC2)c2nc(N(CCO)CCO)nc(N3CCCCC3)c2n1,–,-13.5,–
Nc1ccn([C@H]2CC[C@@H](CO)O2)c(=O)n1,inactive,–,–
CC(CCc1ccc(O)cc1)NCCc1ccc(O)c(O)c1 (configuration not stated),inactive,–,–
CCc1cccc2c3c([nH]c12)C(CC)(CC(=O)O)OCC3 (configuration not stated),–,22.6,–
CCC1(c2ccccc2)C(=O)NCNC1=O,–,13.6,–
O=c1c(-c2ccc(O)cc2)coc2cc(O)cc(O)c12,–,3.93,–
Cc1ccccc1N1C(=O)c2cc(S(N)(=O)=O)c(Cl)cc2NC1C (configuration not stated),–,2.44,–
NC(=O)OCC(COC(N)=O)c1ccccc1,inactive; inhibitor; fitted 8.4921 uM,–,–
NS(=O)(=O)c1cc2c(cc1Cl)NCNS2(=O)=O,–,-2.57,–
COc1ccc(CCN(C)CCCC(C#N)(c2ccc(OC)c(OC)c2)C(C)C)cc1OC (configuration not stated),inactive,–,–
CN(C)CCCN1c2ccccc2CCc2ccc(Cl)cc21,–,-1.33,–
COc1ccc2[nH]cc(CCNC(C)=O)c2c1,–,-23.9,–
Cn1c(=O)c2c(ncn2C)n(C)c1=O,inactive,–,–
Cc1cn([C@H]2C=C[C@@H](CO)O2)c(=O)[nH]c1=O,–,-2.25,–
CN1CCN(CCCN2c3ccccc3Sc3ccc(Cl)cc32)CC1,–,7.48,–
CN(C)c1nc(N(C)C)nc(N(C)C)n1,–,-48.4,–
NCCS(=O)(=O)O,–,-1.55,–
Clc1ccc(C(c2ccccc2Cl)C(Cl)Cl)cc1 (configuration not stated),inactive,–,–
O=C1c2c(O)ccc(O)c2C(=O)c2c(NCCNCCO)ccc(NCCNCCO)c21,–,–,23.9 µM (active)
COc1nc(C)nc(Cl)c1NC1=NCCN1,–,0.517,–
Nc1c2c(nc3ccccc13)CCCC2,inactive; inhibitor; fitted 3.3808 uM,–,–

# Test system: not listed separately
# Assay: qHTS for compounds that reverse cellular toxicity of Amyloid beta (A-beta) peptide in yeast: LOPAC Validation Assay (AID 720559);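 note: plate controls were DMSO for no effect and equimolar ferric chloride plus clioquinol rescue for full effect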
# Conditions: yeast expressing A-beta; series mostly up to 46.1 µM; growth rescue, positive = activation: at the top concentration
# Procedure, shortened: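 Yeast expressing toxic A-beta grown with pinned compounds at 30 C for 48 hr. Growth measured as absorbance at 600 nm; data normalized to DMSO and to an equimolar FeCl3/clioquinol mixture as positive control.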
row,Compound,"growth rescue, positive = activation [%]"
1,Cn1ccc2cc3c(cc21)CCN3C(=O)Nc1cccnc1,3.34
2,Cc1cn([C@H]2C[C@H](N=[N+]=[N-])[C@@H](CO)O2)c(=O)[nH]c1=O,-5.7
3,CC(C(=O)O)c1cccc(C(=O)c2ccccc2)c1 (configuration not stated),-1.27
4,OCCN(CCO)c1nc(N2CCCCC2)c2nc(N(CCO)CCO)nc(N3CCCCC3)c2n1,-4.38
5,Nc1ccn([C@H]2CC[C@@H](CO)O2)c(=O)n1,-3.03
6,CC(CCc1ccc(O)cc1)NCCc1ccc(O)c(O)c1 (configuration not stated),3.77
7,CCc1cccc2c3c([nH]c12)C(CC)(CC(=O)O)OCC3 (configuration not stated),-1.23
8,CCC1(c2ccccc2)C(=O)NCNC1=O,-1.33
9,CC(C)NCC(O)c1ccc(O)c(O)c1 (configuration not stated),-3.84
10,O=c1c(O)c(-c2ccc(O)c(O)c2)oc2cc(O)cc(O)c12,6.35
11,O=c1c(-c2ccc(O)cc2)coc2cc(O)cc(O)c12,-0.286
12,Cc1ccccc1N1C(=O)c2cc(S(N)(=O)=O)c(Cl)cc2NC1C (configuration not stated),-5.04
13,NC(=O)OCC(COC(N)=O)c1ccccc1,-6.57
14,NS(=O)(=O)c1cc2c(cc1Cl)NCNS2(=O)=O,2.78
15,CN(C)CCCN1c2ccccc2CCc2ccc(Cl)cc21,0.543
16,COc1ccc2[nH]cc(CCNC(C)=O)c2c1,-6.15
17,Cn1c(=O)c2c(ncn2C)n(C)c1=O,-1.82
18,Cc1cn([C@H]2C=C[C@@H](CO)O2)c(=O)[nH]c1=O,-4.19
19,CN1CCN(CCCN2c3ccccc3Sc3ccc(Cl)cc32)CC1,-1.86
20,CN(C)c1nc(N(C)C)nc(N(C)C)n1,-8.82
21,NCCS(=O)(=O)O,-4.99
22,Clc1ccc(C(c2ccccc2Cl)C(Cl)Cl)cc1 (configuration not stated),-7.27
23,O=C1c2c(O)ccc(O)c2C(=O)c2c(NCCNCCO)ccc(NCCNCCO)c21,-30.3
24,COc1nc(C)nc(Cl)c1NC1=NCCN1,-3.72
25,Nc1c2c(nc3ccccc13)CCCC2,-1.23

# Test system: not listed separately
# Assay: qHTS for Activators of Parkin Expression: LOPAC Validation Assay (NLuc Reporter) (AID 720572;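 note: 0% = DMSO and 100% = positive control compound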)
# Conditions: Parkin promoter NanoLuc reporter cells, luminescence, percent of positive control, DMSO as zero; series mostly up to 46.1 µM; activation: at the top concentration
# Procedure, shortened: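 Neuronal cells with a Parkin promoter-driven FLuc/NLuc coincidence reporter were treated 24 h at 37 C in 7-point dose response (LOPAC). NLuc luminescence read after FLuc; signals normalized to DMSO and positive control (100%).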
row,Compound,activation [%]
1,Cn1ccc2cc3c(cc21)CCN3C(=O)Nc1cccnc1,-3.06
2,Cc1cn([C@H]2C[C@H](N=[N+]=[N-])[C@@H](CO)O2)c(=O)[nH]c1=O,1.62
3,CC(C(=O)O)c1cccc(C(=O)c2ccccc2)c1 (configuration not stated),12.4
4,O=c1[nH]cc(F)c(=O)[nH]1,17.3
5,Nc1ccn([C@H]2CC[C@@H](CO)O2)c(=O)n1,-0.926
6,CC(CCc1ccc(O)cc1)NCCc1ccc(O)c(O)c1 (configuration not stated),8.07
7,CCc1cccc2c3c([nH]c12)C(CC)(CC(=O)O)OCC3 (configuration not stated),12.1
8,CCC1(c2ccccc2)C(=O)NCNC1=O,-3.81
9,CC(C)NCC(O)c1ccc(O)c(O)c1 (configuration not stated),-0.375
10,Cc1ccccc1N1C(=O)c2cc(S(N)(=O)=O)c(Cl)cc2NC1C (configuration not stated),0.294
11,NC(=O)OCC(COC(N)=O)c1ccccc1,-4.66
12,NS(=O)(=O)c1cc2c(cc1Cl)NCNS2(=O)=O,-4.42
13,COc1ccc(CCN(C)CCCC(C#N)(c2ccc(OC)c(OC)c2)C(C)C)cc1OC (configuration not stated),6.1
14,CN(C)CCCN1c2ccccc2CCc2ccc(Cl)cc21,-5.73
15,COc1ccc2[nH]cc(CCNC(C)=O)c2c1,-0.486
16,Cn1c(=O)c2c(ncn2C)n(C)c1=O,-4.71
17,Cc1cn([C@H]2C=C[C@@H](CO)O2)c(=O)[nH]c1=O,1.83
18,CN1CCN(CCCN2c3ccccc3Sc3ccc(Cl)cc32)CC1,-5.33
19,CN(C)c1nc(N(C)C)nc(N(C)C)n1,-3.13
20,NCCS(=O)(=O)O,4.85
21,Clc1ccc(C(c2ccccc2Cl)C(Cl)Cl)cc1 (configuration not stated),-7.36
22,O=C1c2c(O)ccc(O)c2C(=O)c2c(NCCNCCO)ccc(NCCNCCO)c21,-26.1
23,COc1nc(C)nc(Cl)c1NC1=NCCN1,-2.86
24,Nc1c2c(nc3ccccc13)CCCC2,0.962
